Screens deposited in PubChem BioAssay by several laboratories.
A selection: hits, their analogues and other compounds. The true share with any hit is near 2.6%.
H9c2 protect: myocardial damage modulation in H9c2 cells; H9c2 cardiomyocytes, H2O2 injury protection, ATPLite, 2 h; protection from H2O2 cell death, % at 20 µM; 0.63% of 360,000 active;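 active = compounds giving at least 50% protection of heart cells from peroxide-induced death in the single-dose screen, raw or plate-pattern-corrected value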;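 also: 0% = DMSO wells with peroxide and 100% = DMSO wells without peroxide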
H9c2 TAG inh: reduces triacylglycerol accumulation in H9c2 cells | Nile Red lipid (TAG) fluorescence; cells loaded with 200 µM oleic acid | inhibition, % at 12.5 µM | 0.66% of 230,000 active | AID 651582;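 active = pattern-corrected inhibition of lipid staining of at least 50% with the nuclear-stain viability signal not falling by more than 50%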;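 also: 0% = DMSO wells and 100% = triacsin C control wells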
COUP-TFII inh: inhibitors of human COUP-TFII (NR2F2); inhibition, % at 8.6 µM; HEK293T NGFI-A luciferase reporter, luminescence; 0.7% of 370,000 active; AID 686940;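 active = inhibition above a per-plate cutoff, mean inhibition of test wells between control levels plus 3 SD, cut at about 38% in these data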;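 also: cells cotransfected with COUP-TFII expression vector driving the NGFI-A reporter; 0% = median of COUP-TF2 test wells and 100% = reporter-only cells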
Target sequence (P24468 whole entry, looked up): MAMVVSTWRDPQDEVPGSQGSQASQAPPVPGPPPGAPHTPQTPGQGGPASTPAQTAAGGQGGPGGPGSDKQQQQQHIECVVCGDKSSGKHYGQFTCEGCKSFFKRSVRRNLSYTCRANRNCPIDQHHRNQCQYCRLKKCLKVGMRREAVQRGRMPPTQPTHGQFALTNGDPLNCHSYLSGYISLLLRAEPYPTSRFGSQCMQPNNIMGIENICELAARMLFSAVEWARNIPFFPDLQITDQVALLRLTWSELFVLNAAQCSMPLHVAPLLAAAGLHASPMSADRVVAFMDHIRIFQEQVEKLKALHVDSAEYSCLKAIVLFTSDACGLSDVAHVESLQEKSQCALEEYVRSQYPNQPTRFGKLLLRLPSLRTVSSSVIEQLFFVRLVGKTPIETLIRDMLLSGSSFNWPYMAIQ
Jurkat NFkB inh: inhibitors of the PMA/ionomycin-induced NF-kB reporter in Jurkat cells | 0.53% of 330,000 active | PMA/ionomycin-induced NF-kB luciferase reporter, luminescence | inhibition, % at 4 µM; in the data active = inhibition above about 50%
Gli-Sufu block: blocks Gli-Sufu signaling in a luciferase reporter; Sufu-KO-LIGHT fibroblasts, Gli luciferase reporter luminescence; inhibition, % at 5 µM; 0.74% of 340,000 active;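 active = inhibition above about 55%, limit read from the data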;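 also: 0% = DMSO-treated cells and 100% = wells with medium but no cells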
697 NFkB inh: inhibitors of the PMA/ionomycin-induced NF-kB reporter in 697 B cells; 697 B-cell NF-kB luciferase reporter, 16 h; inhibition, % at 4 µM; 0.33% of 330,000 active; AID 435022; in the data active = inhibition above about 35%
Numbers without * were called inactive.

What do the screens show for `CCn1nc(C(=O)OCC(=O)c2c[nH]c3ccccc23)c2ccccc2c1=O`?
H9c2 protect: 58.2*; H9c2 TAG inh: 1.7; COUP-TFII inh: 11.4; Jurkat NFkB inh: -6.1; Gli-Sufu block: 5.5; 697 NFkB inh: 0.5

Results for COc1ccc(N=Nc2ccc(N)nc2N)cc1 ?
H9c2 protect: -12.1; COUP-TFII inh: -44.2; Jurkat NFkB inh: -148.0; Gli-Sufu block: -117.0; 697 NFkB inh: -208.5

What do the screens show for `C#CCNC(=O)C[C@H]1C[C@@]2(C(=O)OC)C(=C[C@H](C3CCCC3)O[C@@H]2C)N(CCc2ccc(OC)c(OC)c2)C1=O`?
COUP-TFII inh: 9.7

How did Cc1cc(NC(=O)COc2nnc(-c3ccccc3)c3ccccc23)no1 do in these assays?
H9c2 protect: 48.4*; H9c2 TAG inh: 6.6; COUP-TFII inh: -26.1; Jurkat NFkB inh: -5.5; Gli-Sufu block: 6.4; 697 NFkB inh: -2.4

What do the screens show for `CCOC(=O)c1c(CSC(=N)N)n(-c2ccc(C)cc2)c2cc(Br)c(OC(C)=O)cc12`?
H9c2 protect: -14.8; H9c2 TAG inh: 74.4*; COUP-TFII inh: 14.3; Jurkat NFkB inh: -5.6; Gli-Sufu block: 24.1; 697 NFkB inh: -31.6

Results for Cc1ccc(-c2cc(-c3nnc(SCC(=O)Nc4ccc(OCc5ccccc5)cc4)n3N)[nH]n2)cc1 ?
COUP-TFII inh: 8.0

Results for O=c1[nH]c(NCc2ccccc2)nc2c1CCCC2 ?
H9c2 protect: 53.3*; H9c2 TAG inh: 2.5; COUP-TFII inh: 6.1; Jurkat NFkB inh: -6.4; Gli-Sufu block: 4.0; 697 NFkB inh: -7.8

What do the screens show for `O=C(Nc1cccc(-c2nc3ccccc3s2)c1)c1cc(-n2cnnc2)ccc1Cl`?
H9c2 protect: 75.7*; Jurkat NFkB inh: -29.2; Gli-Sufu block: -5.5; 697 NFkB inh: -31.4

What do the screens show for `CCOc1ccc(/C=C/C(=O)c2cc(Br)ccc(=O)c2O)cc1`?
H9c2 protect: 53.1*; COUP-TFII inh: 1.3; Gli-Sufu block: -13.1

Results for COc1ccccc1CNC1CCC12CCC(c1ccccc1)CC2 (stereo not drawn) ?
COUP-TFII inh: -16.0

Results for COC(=O)C1=C(C)N(Cc2ccc(C(F)(F)F)cc2)C(=NCc2ccccc2)NC1c1cccc(Cl)c1 (stereo not drawn) ?
COUP-TFII inh: -7.9

What do the screens show for `COc1ccccc1C(=O)NCCOc1ccc(C(C)(C)C)cc1`?
H9c2 protect: -12.1; COUP-TFII inh: 18.0; Jurkat NFkB inh: 20.8; Gli-Sufu block: -5.0; 697 NFkB inh: -7.0

How did Cc1ccc(C)c(S(=O)(=O)N2CCN(Cc3ccc(O)c4ncccc34)CC2)c1 do in these assays?
H9c2 protect: 27.3; COUP-TFII inh: 12.7; Jurkat NFkB inh: 15.9; Gli-Sufu block: 73.5*; 697 NFkB inh: -42.2

How did CC(=O)Nc1ccc(NC(=O)C(C)Oc2ccc(Cl)cc2Cl)cc1 (stereo not drawn) do in these assays?
H9c2 protect: -1.5; COUP-TFII inh: 3.5; Jurkat NFkB inh: 6.7; Gli-Sufu block: -24.3; 697 NFkB inh: 1.6

How did Cc1cc(C)cc(OCC(=O)NNC(=O)c2ccccn2)c1 do in these assays?
H9c2 protect: 78.2*; H9c2 TAG inh: 8.9; COUP-TFII inh: 5.5; Jurkat NFkB inh: 12.4; Gli-Sufu block: -4.2; 697 NFkB inh: 11.8

How did O=C1CN(C(=O)C2CCCCC2)C=CN1CCc1ccccc1Br do in these assays?
COUP-TFII inh: -0.8

How did CCOC(=O)N1CCC(NC(=O)c2cc3cc4cc(OC)ccc4nc3o2)CC1 do in these assays?
H9c2 protect: 2.0; H9c2 TAG inh: 12.4; COUP-TFII inh: 0.3; Jurkat NFkB inh: -5.0; Gli-Sufu block: -48.1; 697 NFkB inh: 2.4

How did COC(=O)C1=C(C)N(Cc2cccc(C(F)(F)F)c2)C(=NCc2ccc(OC)cc2)NC1c1ccccc1 (stereo not drawn) do in these assays?
COUP-TFII inh: -18.0

How did COc1ccc(N2CCN(C(=O)c3ccc(CNS(=O)(=O)c4ccc(C)cc4)cc3)CC2)cc1 do in these assays?
H9c2 protect: -4.6; COUP-TFII inh: 9.6; Jurkat NFkB inh: 9.3; Gli-Sufu block: -15.7; 697 NFkB inh: -11.6

Results for O=C(NCc1ccccc1)[C@H]1CCCN1C(=O)[C@H]1CCCN1C(=O)c1ccccc1C(F)(F)F ?
COUP-TFII inh: -8.2

What do the screens show for `N#CCCn1c(SCC(=O)c2c[nH]c3ccccc23)nc2ccccc21`?
H9c2 protect: 51.1*; H9c2 TAG inh: 19.2; COUP-TFII inh: -5.1; Jurkat NFkB inh: 13.7; Gli-Sufu block: 4.7; 697 NFkB inh: 22.5

Results for CC(=O)C1(C(=O)N2CCOCC2)CC(c2ccccc2C(F)(F)F)=NO1 (stereo not drawn) ?
COUP-TFII inh: 7.7

How did CC[C@@H](C(=O)[C@@H](C)[C@@H](O)[C@H](C)CCc1ccc(C)c(O)c1C(=O)O)[C@H]1O[C@](CC)([C@H]2CC[C@](O)(CC)[C@H](C)O2)C[C@@H]1C do in these assays?
H9c2 protect: -44.4; H9c2 TAG inh: -19.8; COUP-TFII inh: -39.2; Jurkat NFkB inh: 22.2; Gli-Sufu block: 81.9*; 697 NFkB inh: -103.1

Results for C=CCO[C@H]1CN(C(=O)OC)[C@@H]2C[C@H]1Oc1ccccc12 ?
COUP-TFII inh: 5.4

What do the screens show for `CCCC1CCC2(CCCN2CCOC(=O)Nc2ccccc2C)CC1` (stereo not drawn)?
COUP-TFII inh: 3.4

How did Cc1ccc(S(=O)(=O)N2CCN(C(=O)c3cccn3C)CC2)cc1 do in these assays?
COUP-TFII inh: 6.8

Results for Oc1ccc(CN2CCC(Cc3ccccc3)CC2)c2cccnc12 ?
COUP-TFII inh: -2.8; Jurkat NFkB inh: 40.2; Gli-Sufu block: 67.0*; 697 NFkB inh: -153.8

How did O=C(c1ccc(N2CN(C(=O)c3ccco3)c3nc4ccccc4nc32)cc1)N1CCOCC1 do in these assays?
H9c2 protect: 72.2*; COUP-TFII inh: -3.5; Jurkat NFkB inh: -9.4; Gli-Sufu block: -6.2; 697 NFkB inh: 30.3

Results for CCC(c1c(C)n(C)n(-c2ccccc2)c1=O)c1c(C)n(C)n(-c2ccccc2)c1=O ?
H9c2 protect: 1.1; H9c2 TAG inh: 7.4; COUP-TFII inh: -5.4; Jurkat NFkB inh: 7.6; Gli-Sufu block: 0.7; 697 NFkB inh: 18.1

How did O=C(CCc1nc2ccccc2c(=O)[nH]1)N1CCN(S(=O)(=O)c2cccc([N+](=O)[O-])c2)CC1 do in these assays?
H9c2 protect: 70.4*; H9c2 TAG inh: -3.7; COUP-TFII inh: -27.9; Jurkat NFkB inh: 14.2; Gli-Sufu block: -1.6; 697 NFkB inh: -0.7

How did Cc1nc(N2CCN(C(=O)c3ccco3)CC2)c2oc3ccccc3c2n1 do in these assays?
H9c2 protect: 14.9; H9c2 TAG inh: 27.4; COUP-TFII inh: 3.2; Jurkat NFkB inh: 36.7; Gli-Sufu block: 3.0; 697 NFkB inh: -0.4

Results for C[n+]1c(-c2ccccc2)cc2c(=Cc3ccccc3)c3ccccc3n21 ?
H9c2 protect: -15.2; H9c2 TAG inh: -0.2; COUP-TFII inh: 31.1; Gli-Sufu block: 77.1*

How did CC(C)C[C@H]1CN=C(Nc2ccccc2)N1CC1CCC(C(C)(C)C)CC1 (stereo partly drawn) do in these assays?
H9c2 protect: -23.8; H9c2 TAG inh: 59.5*; Jurkat NFkB inh: 41.7; Gli-Sufu block: -17.5; 697 NFkB inh: -16.5
